20 compounds from PubChem BioAssay AID1851 (National Center for Advancing Translational Sciences (NCATS), 2009) can be followed below.

SMILES strings stand for the structures. Screen size: about 16,000 compounds; about 2,600 (16%) were called active. Not shown: some 20% with an inconclusive outcome. Calls come from the whole dose curve; as a rule, active = well fitted curve in the direction sought with a large enough effect; inconclusive = small, poorly fitted or top-dose-only effect, or effect the other way; inactive = no such curve, though single readings can be large or run the other way. The list comes from a sample in which actives are over-represented; it also holds similar structures and randomly drawn compounds.
% is set by controls: 0 for no effect and ±100 for the full control effect.

For this assay, the target named is Cytochrome P450 2D6 (Homo sapiens) (UniProt P10635). In words: Cytochrome panel assay with activity outcomes. The settings on record: recombinant CYP, pro-luciferin dealkylation, luminescence, p450-cyp2d6; series mostly up to 57.1 µM; activity, negative = inhibition: at the top concentration.
Sequence of Cytochrome P450 2D6 (Homo sapiens) (P10635 whole entry, looked up): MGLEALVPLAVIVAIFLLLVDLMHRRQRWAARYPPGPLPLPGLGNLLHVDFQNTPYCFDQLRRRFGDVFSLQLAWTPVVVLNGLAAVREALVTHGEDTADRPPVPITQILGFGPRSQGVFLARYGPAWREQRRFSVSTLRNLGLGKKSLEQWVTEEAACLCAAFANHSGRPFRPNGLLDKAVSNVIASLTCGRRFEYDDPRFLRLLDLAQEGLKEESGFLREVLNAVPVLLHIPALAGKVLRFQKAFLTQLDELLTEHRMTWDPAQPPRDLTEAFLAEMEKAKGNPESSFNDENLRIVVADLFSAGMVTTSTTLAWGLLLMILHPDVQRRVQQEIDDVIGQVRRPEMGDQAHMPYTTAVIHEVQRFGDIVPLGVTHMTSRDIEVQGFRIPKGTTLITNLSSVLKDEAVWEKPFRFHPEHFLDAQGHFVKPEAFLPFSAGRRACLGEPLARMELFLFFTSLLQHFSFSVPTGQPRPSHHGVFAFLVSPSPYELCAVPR
Take `CNCCCc1ccccc1`: the “activity, negative = inhibition” value is -18.3% (inactive).

Regarding `NC[C@@H](Cc1ccccc1)P(=O)(O)O`, the “activity, negative = inhibition” value is -3.95% [at 11.4 µM] (inactive).

On to `CN(C)CCC(=O)[C@@]1(O)CC[C@H]2[C@H]3CC=C4C[C@@H](O)CC[C@]4(C)[C@H]3CC[C@]21C`, for which the “activity, negative = inhibition” value is -9.11% [at 11.4 µM] (inactive). Regarding `C[C@@H]1[C@@H]2Cc3ccc(O)cc3[C@@]1(C)CCN2CC1CC1`, the AC50 is 31.6 µM (active).

Regarding `C=C(C)CN1CC[C@@]23c4c5ccc(O)c4O[C@H]2c2[nH]c4ccccc4c2C[C@]3(O)[C@@H]1C5`, the “activity, negative = inhibition” value was 1.9% (inactive).

On to `CN(C)[C@@H]1C(=O)C(C(N)=O)=C(O)[C@]2(O)C(=O)C3=C(O)c4c(O)cccc4[C@](C)(O)[C@H]3C[C@@H]12`, for which the “activity, negative = inhibition” value was -6.07% [at 11.4 µM] (inactive).

For `C[C@@]12CC[C@H](O)C[C@@H]1CC[C@@H]1[C@@H]2CC[C@@]2(C)[C@@H](C3=CC(=O)OC3)[C@H](O)C[C@]12O`, the “activity, negative = inhibition” value was 17.5% [at 11.4 µM] (inactive).

Take `c1cc(CCN2CCCCC2)ccn1`: the activity, negative = inhibition is -18.4% [at 11.4 µM] (inactive).

`C=CCN1C[C@@H](C)N([C@H](c2ccc(C(=O)N(CC)CC)cc2)c2cccc(OC)c2)C[C@H]1C`: the AC50 was 31.6 µM (active).

Take `CCOC(=O)N(c1ccccc1)P1(=S)OCCO1`: the “activity, negative = inhibition” value was 4.06% (inactive).

For the compound `Cn1ccnc1`, the “activity, negative = inhibition” value is 7.17% (inactive).

As to `C[C@H](c1ccccc1)N1CCN([C@@H](C)c2ccccc2)CC1`, the AC50 is 0.0631 µM (active).

For the compound `CCCN(CCC)C(=O)Cc1c(-c2ccc(Cl)cc2)nc2c(Cl)cc(Cl)cn12`, the “activity, negative = inhibition” value was 2.68% (inactive).

What is called AC50 is the concentration at which the activity in the assay is half-maximal.

As for `CCc1ccccc1NC(=O)NC1CC2CCC(C1)N2Cc1cccs1` (stereo not given), the AC50 is 6.31 µM (active).

Regarding `CN(C)CCN(C)CCc1ccc(Cl)c(Cl)c1`, the “activity, negative = inhibition” value was -0.0606% (inactive).

Regarding `CC[C@]1([C@H]2O[C@@H]([C@@H]3O[C@](O)(CO)[C@@H](C)C[C@H]3C)C[C@H]2C)CC[C@@H]([C@]2(C)CC[C@@]3(C[C@@H](O)[C@@H](C)[C@@H]([C@H](C)[C@H](OC)[C@H](C)C(=O)O)O3)O2)O1`, the activity, negative = inhibition was 1.92% [at 25.6 µM] (inactive).

Regarding `CN(C)CS/C(N)=N/[C@H](O)C(Cl)(Cl)Cl`, the “activity, negative = inhibition” value was -6.69% [at 11.4 µM] (inactive).

On to `CC[C@H](CO)NC(=O)[C@@H]1C=C2c3cccc4c3c(cn4C)C[C@@H]2N(C)C1`, for which the AC50 was 39.8 µM (active).

On to `N=C(N)c1ccc(-c2ccc(-c3ccc(C(=N)N)cc3)o2)cc1`, for which the “activity, negative = inhibition” value is 11.8% [at 11.4 µM] (inactive).

With `CC[C@]1(C2=NCCN2)Cc2ccccc2O1`, the AC50 is 12.6 µM (active).
